Experimental data from the supplement of paper PMC11732987, “Enantioselective OTUD7B fragment discovery through chemoproteomics screening and high-throughput optimisation” (Communications Chemistry, 2025).

Assays:
Experiment in all cases: log2 ratio of Biotin-Ahx-Ub-VS probe labelling (fragment/DMSO); higher = less target engagement (more negative = stronger competition), active = hit call of the paper (q ≤ 0.05, log2 ratio ≤ -1)
Details in all cases: compound concentration: 200 uM; treatment time: 3 h
USP42 = biological target: T1, USP42 (UniProt Q9H9J4)
T1 sequence (whole entry): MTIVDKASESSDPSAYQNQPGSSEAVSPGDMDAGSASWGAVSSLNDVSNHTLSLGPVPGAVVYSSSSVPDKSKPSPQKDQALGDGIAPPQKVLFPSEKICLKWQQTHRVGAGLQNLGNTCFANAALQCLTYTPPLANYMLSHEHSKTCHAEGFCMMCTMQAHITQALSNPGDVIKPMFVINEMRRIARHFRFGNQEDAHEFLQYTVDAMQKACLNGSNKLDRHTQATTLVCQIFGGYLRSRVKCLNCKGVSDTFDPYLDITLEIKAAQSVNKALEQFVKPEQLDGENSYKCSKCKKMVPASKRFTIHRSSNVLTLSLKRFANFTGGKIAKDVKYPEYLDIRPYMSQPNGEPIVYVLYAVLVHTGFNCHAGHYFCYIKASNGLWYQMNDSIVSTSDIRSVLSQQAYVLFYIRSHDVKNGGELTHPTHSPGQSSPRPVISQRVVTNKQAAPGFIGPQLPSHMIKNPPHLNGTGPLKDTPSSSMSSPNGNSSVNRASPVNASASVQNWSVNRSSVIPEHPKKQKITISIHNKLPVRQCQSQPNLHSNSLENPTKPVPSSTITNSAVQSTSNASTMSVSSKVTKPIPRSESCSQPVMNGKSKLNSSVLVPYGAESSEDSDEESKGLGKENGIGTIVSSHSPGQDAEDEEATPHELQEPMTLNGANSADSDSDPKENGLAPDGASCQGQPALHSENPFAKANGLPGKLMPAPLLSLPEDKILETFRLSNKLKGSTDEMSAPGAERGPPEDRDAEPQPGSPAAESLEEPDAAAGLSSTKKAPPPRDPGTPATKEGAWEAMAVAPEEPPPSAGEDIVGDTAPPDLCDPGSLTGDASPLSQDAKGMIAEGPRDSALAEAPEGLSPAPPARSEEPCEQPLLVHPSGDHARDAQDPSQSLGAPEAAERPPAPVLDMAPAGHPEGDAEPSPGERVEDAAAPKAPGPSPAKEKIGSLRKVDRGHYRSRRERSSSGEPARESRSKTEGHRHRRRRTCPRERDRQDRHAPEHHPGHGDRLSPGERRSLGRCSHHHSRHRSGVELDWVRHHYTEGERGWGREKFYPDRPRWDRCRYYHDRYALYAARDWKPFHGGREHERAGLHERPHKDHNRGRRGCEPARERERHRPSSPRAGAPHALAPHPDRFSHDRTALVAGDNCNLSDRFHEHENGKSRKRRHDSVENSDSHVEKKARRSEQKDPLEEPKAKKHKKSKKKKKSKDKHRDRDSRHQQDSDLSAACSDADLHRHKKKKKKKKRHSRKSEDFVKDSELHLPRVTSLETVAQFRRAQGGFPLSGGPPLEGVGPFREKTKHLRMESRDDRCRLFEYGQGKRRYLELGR
Procedure, shortened: (§1)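 Triplicate samples of HEK293T lysate, 495 µg each, received fragment at 200 µM or vehicle for 3 h, followed by Biotin-Ahx-Ub-VS (0.5 µM final) for 1 h. After NeutrAvidin enrichment of labelled DUBs and LysC/trypsin digestion, peptides were run by diaPASEF LC-MS/MS. The values are average log2 fragment/vehicle ratios from global-median-normalised Spectronaut label-free quantities, tested by unpaired t-test on proteins having ≥2 unique peptides.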

USP46 = USP46 (UniProt P62068)
Procedure, shortened: as §1

USP47 = biological target: T2, USP47 (UniProt Q96K76)
T2 sequence (whole entry): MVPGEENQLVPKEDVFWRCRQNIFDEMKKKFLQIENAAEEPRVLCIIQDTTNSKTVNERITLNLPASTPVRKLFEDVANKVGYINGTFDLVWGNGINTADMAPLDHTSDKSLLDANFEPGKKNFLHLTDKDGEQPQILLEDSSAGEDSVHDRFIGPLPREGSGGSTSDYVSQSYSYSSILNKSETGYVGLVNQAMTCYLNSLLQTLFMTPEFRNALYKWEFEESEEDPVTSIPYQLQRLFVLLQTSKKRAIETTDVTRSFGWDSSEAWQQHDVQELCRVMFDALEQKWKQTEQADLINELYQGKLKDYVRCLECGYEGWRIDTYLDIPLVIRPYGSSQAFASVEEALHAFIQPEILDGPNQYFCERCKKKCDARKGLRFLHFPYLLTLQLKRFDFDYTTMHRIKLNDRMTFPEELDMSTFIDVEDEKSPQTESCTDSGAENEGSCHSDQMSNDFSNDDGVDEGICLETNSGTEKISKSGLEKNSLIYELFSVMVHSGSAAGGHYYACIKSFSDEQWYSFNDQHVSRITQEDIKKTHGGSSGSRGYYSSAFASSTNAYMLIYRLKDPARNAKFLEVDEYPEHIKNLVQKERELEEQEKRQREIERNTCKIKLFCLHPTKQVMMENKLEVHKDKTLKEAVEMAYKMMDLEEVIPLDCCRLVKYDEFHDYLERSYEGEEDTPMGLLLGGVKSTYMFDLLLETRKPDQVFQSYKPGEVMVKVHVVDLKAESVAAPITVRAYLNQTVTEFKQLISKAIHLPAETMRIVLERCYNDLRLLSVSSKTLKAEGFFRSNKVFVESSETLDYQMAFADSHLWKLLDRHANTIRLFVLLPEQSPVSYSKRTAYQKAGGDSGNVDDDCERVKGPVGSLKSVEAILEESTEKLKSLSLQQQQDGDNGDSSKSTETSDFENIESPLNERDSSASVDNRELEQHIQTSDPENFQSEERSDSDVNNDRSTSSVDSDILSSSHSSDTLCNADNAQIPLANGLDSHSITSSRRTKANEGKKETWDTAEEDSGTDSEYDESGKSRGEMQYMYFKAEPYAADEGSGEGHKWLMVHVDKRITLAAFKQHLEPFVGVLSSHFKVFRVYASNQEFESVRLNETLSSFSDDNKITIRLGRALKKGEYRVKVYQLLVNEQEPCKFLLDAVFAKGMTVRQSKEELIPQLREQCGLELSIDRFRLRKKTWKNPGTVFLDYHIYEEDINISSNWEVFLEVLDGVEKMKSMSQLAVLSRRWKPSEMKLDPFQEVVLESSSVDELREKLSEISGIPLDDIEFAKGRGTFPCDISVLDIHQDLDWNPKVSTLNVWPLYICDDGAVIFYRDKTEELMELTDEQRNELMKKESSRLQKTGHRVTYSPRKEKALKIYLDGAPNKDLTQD
Procedure, shortened: as §1

USP48 = biological target: T3, USP48 (UniProt Q86UV5)
T3 sequence (whole entry): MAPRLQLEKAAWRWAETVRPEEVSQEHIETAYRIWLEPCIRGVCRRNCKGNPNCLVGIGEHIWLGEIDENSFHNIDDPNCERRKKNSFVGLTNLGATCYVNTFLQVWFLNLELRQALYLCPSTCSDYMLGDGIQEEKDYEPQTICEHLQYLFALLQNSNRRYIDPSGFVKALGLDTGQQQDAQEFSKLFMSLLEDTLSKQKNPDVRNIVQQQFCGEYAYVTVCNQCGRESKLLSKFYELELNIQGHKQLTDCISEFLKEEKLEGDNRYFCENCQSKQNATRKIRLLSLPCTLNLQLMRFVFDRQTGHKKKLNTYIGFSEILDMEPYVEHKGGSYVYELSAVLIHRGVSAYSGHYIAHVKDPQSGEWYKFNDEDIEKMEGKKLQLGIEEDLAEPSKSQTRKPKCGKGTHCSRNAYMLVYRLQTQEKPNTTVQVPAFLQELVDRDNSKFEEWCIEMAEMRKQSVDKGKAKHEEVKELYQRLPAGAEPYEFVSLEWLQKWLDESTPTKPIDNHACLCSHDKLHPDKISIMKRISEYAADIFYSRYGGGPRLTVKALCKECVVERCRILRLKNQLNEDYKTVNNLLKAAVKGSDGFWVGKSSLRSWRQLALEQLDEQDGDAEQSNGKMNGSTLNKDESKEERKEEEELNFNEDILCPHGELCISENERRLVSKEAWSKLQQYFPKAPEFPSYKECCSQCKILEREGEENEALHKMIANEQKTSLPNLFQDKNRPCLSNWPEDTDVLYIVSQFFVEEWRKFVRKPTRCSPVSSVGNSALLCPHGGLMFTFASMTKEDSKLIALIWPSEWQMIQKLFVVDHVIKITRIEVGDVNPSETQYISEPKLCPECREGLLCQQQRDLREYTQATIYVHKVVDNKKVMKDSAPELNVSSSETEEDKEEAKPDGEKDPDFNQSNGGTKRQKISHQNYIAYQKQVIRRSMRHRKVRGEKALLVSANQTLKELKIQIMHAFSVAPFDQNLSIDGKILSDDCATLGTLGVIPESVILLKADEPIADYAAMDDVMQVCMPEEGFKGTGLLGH
Procedure, shortened: as §1

USP5 = biological target: T4, USP5 (UniProt P45974)
T4 sequence (whole entry): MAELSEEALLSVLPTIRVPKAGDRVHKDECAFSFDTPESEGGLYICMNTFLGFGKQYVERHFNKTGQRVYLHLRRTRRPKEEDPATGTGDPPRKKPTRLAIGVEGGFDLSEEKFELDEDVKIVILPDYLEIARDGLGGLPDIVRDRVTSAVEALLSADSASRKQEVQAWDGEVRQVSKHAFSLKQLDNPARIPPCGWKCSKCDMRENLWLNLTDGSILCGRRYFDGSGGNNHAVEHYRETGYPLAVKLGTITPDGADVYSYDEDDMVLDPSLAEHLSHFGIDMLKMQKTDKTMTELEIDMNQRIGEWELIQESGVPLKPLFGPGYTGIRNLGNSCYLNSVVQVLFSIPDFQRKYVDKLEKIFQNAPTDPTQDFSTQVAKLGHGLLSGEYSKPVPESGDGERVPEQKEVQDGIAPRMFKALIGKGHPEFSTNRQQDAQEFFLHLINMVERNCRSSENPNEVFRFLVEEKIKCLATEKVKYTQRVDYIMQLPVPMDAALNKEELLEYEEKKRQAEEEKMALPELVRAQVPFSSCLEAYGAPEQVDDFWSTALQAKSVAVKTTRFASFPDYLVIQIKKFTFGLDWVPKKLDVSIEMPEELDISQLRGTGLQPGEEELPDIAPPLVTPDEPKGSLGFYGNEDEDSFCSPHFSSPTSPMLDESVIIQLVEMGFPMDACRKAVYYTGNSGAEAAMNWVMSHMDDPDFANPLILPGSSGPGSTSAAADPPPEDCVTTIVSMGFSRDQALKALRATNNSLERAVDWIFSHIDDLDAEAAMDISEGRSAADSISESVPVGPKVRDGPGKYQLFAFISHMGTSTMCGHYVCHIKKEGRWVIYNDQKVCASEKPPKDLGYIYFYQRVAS
Procedure, shortened: as §1

USP54 = USP54 (UniProt Q70EL1)
Procedure, shortened: as §1

USP7 = USP7 (UniProt Q93009)
Procedure, shortened: as §1

USP8 = biological target: T5, USP8 (UniProt P40818)
T5 sequence (whole entry): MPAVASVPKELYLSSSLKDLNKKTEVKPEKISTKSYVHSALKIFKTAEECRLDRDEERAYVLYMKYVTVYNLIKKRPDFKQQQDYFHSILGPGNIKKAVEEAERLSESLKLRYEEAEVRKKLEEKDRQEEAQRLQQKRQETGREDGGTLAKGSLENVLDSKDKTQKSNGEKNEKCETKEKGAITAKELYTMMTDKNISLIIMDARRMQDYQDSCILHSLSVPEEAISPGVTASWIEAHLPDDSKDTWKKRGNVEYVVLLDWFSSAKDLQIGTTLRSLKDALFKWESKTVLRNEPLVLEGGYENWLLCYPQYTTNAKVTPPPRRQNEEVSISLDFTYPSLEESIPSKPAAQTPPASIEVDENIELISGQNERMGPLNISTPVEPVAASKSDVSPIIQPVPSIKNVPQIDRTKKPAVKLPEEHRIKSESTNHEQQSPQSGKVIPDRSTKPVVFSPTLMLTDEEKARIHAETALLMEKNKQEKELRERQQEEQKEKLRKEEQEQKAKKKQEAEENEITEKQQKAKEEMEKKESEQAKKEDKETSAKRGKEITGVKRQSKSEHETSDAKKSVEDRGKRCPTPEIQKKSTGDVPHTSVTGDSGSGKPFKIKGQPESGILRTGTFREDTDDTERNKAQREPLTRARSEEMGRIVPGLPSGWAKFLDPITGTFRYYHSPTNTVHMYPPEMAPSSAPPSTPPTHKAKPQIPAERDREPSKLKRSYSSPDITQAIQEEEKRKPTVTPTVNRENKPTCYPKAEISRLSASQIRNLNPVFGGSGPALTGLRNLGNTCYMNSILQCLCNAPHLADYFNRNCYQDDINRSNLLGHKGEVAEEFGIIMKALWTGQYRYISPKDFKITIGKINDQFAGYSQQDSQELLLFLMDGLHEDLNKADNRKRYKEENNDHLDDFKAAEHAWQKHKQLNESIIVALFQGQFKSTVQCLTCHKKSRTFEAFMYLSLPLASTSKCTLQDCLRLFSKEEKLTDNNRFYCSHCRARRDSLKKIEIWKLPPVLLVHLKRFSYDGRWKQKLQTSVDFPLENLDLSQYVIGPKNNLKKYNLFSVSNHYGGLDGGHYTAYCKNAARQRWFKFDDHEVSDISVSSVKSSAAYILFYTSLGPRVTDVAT
Procedure, shortened: as §1

USP9X = USP9X (UniProt Q93008)
Procedure, shortened: as §1

UniProt O00487 = biological target: UniProt O00487
Procedure, shortened: as §1

Measured: log2 ratio of Biotin-Ahx-Ub-VS probe labelling

USP9X, sequence (Q93008 whole entry): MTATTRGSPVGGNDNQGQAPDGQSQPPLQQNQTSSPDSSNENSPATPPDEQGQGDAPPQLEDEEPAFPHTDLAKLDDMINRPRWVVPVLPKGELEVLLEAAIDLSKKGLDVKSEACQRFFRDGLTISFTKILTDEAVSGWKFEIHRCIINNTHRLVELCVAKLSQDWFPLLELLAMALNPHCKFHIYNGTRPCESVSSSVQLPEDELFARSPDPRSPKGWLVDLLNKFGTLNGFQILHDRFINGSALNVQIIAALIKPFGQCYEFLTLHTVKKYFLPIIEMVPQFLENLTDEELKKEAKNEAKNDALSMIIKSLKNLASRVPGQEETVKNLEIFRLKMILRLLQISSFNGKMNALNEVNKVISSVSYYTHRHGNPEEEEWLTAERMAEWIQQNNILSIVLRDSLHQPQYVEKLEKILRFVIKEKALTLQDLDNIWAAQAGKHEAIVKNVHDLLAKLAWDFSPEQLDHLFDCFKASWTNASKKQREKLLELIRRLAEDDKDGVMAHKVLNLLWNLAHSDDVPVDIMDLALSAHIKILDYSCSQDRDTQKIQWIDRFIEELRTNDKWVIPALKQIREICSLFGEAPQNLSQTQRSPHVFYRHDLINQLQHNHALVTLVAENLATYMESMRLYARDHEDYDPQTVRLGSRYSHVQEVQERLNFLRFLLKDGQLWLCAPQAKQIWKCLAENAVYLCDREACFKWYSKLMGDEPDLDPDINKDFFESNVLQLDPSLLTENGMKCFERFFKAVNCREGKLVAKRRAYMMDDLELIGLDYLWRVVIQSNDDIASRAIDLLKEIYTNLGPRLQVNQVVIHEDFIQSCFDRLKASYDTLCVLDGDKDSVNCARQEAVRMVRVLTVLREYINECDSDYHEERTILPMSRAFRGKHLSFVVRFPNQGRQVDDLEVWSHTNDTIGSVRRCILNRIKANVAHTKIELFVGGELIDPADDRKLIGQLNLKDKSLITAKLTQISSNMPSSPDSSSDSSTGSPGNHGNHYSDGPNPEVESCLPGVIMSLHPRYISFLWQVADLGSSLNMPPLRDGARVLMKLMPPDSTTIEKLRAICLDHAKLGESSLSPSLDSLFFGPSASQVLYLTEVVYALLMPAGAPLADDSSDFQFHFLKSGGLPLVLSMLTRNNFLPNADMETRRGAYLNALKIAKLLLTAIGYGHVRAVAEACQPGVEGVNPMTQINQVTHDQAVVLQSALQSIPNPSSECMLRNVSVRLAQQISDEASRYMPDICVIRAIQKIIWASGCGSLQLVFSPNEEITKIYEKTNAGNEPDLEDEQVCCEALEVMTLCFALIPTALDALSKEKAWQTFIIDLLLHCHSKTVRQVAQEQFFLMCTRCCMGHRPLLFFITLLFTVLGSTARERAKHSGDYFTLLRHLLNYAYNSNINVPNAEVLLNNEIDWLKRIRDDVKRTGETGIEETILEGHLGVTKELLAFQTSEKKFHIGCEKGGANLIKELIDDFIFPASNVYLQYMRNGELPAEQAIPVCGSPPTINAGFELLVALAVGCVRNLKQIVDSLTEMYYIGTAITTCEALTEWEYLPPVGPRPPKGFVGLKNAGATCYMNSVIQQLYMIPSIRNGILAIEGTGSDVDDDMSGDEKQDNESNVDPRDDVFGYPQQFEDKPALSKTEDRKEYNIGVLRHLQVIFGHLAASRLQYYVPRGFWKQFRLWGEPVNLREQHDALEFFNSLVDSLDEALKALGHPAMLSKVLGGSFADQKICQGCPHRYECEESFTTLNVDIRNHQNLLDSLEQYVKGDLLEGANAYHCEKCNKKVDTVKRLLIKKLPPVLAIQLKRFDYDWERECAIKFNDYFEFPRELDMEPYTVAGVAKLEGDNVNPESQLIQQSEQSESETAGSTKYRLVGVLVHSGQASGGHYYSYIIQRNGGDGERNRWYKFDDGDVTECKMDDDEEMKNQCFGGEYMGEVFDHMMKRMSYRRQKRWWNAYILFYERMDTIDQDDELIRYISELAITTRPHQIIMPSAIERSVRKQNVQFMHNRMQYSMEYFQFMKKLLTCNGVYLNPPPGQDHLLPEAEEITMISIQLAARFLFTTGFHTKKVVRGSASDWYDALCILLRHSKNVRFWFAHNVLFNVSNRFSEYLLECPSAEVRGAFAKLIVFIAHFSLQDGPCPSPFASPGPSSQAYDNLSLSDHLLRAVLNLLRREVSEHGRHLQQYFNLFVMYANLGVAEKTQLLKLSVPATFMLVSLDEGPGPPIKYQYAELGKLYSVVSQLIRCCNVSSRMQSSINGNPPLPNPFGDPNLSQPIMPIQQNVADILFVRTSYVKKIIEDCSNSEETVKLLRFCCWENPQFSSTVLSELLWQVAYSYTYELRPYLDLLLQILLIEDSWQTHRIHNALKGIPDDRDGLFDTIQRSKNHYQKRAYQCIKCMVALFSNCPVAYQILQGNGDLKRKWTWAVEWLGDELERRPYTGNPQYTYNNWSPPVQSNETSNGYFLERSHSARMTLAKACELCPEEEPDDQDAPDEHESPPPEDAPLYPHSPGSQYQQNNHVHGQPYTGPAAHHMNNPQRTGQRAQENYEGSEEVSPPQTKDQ
USP46, sequence (P62068 whole entry): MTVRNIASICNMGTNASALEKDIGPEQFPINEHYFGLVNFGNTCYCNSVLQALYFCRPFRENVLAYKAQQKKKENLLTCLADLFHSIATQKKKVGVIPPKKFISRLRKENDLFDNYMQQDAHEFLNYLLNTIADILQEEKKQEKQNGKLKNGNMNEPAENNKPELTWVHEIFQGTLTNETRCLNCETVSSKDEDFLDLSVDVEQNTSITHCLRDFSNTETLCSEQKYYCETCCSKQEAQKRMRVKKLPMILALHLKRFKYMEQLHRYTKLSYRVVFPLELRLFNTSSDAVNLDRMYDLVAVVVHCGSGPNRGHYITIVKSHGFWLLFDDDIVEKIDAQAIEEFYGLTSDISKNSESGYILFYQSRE
USP54, sequence (Q70EL1 whole entry): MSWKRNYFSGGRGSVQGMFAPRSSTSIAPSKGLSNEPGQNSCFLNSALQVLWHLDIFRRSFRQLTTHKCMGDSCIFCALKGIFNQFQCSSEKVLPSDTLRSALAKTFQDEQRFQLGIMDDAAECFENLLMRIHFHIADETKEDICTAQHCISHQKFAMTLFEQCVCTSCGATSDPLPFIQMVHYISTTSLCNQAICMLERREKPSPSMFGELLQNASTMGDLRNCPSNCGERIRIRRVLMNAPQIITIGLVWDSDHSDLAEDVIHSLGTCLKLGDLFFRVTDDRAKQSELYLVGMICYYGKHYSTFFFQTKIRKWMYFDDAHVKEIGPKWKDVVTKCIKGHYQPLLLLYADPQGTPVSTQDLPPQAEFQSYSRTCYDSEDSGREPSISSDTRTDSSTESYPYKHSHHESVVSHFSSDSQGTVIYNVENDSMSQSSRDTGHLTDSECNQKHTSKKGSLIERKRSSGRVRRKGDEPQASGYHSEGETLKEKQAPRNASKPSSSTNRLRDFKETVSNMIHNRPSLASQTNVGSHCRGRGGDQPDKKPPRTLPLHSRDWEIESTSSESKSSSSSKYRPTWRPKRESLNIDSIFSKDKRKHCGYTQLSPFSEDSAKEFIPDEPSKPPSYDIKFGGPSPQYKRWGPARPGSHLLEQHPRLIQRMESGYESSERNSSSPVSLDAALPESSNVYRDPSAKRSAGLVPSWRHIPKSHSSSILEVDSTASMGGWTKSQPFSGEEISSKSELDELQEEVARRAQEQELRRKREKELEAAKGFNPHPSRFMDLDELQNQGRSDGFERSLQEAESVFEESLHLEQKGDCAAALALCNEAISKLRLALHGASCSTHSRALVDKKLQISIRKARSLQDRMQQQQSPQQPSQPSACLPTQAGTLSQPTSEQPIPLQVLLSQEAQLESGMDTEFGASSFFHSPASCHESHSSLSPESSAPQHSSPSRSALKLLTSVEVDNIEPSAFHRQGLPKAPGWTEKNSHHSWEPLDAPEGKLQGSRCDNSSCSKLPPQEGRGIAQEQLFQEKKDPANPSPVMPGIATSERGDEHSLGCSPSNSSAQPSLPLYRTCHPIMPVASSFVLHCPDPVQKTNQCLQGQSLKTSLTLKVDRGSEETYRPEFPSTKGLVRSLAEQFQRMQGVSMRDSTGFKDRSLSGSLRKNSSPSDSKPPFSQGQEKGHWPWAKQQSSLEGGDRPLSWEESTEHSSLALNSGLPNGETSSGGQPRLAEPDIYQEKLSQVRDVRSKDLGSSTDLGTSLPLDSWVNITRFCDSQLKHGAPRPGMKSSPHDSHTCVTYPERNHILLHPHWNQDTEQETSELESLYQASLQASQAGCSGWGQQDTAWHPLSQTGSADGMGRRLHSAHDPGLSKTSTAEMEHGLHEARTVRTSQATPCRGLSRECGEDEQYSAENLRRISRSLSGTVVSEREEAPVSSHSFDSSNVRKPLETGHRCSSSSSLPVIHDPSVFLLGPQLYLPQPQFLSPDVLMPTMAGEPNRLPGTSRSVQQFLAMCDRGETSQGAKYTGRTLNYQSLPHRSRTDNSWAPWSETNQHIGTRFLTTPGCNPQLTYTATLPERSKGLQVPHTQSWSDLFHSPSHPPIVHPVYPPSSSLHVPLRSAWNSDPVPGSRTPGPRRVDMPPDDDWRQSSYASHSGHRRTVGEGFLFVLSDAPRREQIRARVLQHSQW
UniProt O00487, sequence (O00487 whole entry): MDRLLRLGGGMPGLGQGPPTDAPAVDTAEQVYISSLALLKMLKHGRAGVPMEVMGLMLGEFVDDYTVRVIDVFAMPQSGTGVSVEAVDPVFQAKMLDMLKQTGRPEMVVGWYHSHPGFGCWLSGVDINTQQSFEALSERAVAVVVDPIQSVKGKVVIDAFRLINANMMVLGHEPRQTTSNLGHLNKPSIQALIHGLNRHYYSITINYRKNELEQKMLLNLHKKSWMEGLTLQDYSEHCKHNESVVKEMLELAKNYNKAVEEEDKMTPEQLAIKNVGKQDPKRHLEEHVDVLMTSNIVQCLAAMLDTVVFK

O=C(CCl)N1CCC[C@@H]1c1ccon1
inactive: USP42 0.00575 | USP46 -0.0791 | USP47 -0.264 | USP48 -0.779 | USP5 -0.0234 | USP54 0.591 | USP7 -0.78 | USP8 -0.331 | USP9X -0.32 | UniProt O00487 -0.227
